# Screening data: PubChem BioAssay, several laboratories
# EWS-Fli block: blocks EWS/Fli oncoprotein-driven transcription. A673 NR0B1-luciferase reporter, viability-normalised. inhibition, % at 12.6 µM. 350,000 tested, 0.67% active;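 active means mean inhibition of at least 50% after viability correction, with every replicate also passing that limit; inconclusive means mean reaches 50% but only one of two replicates passes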;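 further: firefly luciferase signal divided by Alamar Blue viability fluorescence both relative to DMSO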
# TROY signal inh: blocks TROY-dependent signaling in reporter cells. Q293 LMP1-TROYcd NF-kB luciferase reporter, 4 h. inhibition, % at 10 µM. 360,000 tested, 0.98% active. AID 1347056;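 active means compounds whose plate-normalised and pattern-corrected inhibition of the luciferase reporter signal at the single screening dose is 50% or more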
# LGR2 inh: inhibitors of bursicon-induced Drosophila LGR2 receptor cAMP signaling. inhibition, % at 9.99 µM. HEK293 LGR2, CRE-luciferase, bursicon-stimulated, 4 h. AID 720647. 380,000 tested, 0.35% active;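 active means drop in luminescence signal, shown as inhibition above about 50% in the replicate tests, limit read from the data, passing the limit was not always enough; inconclusive means probably only some replicates passing the limit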;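 further: agonist challenge used bursicon conditioned medium at about half maximal strength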
# KKLEB tox: reduces viability of KKLEB cystic fibrosis airway cells | KKLEB CF airway cells viability, ATPlite luminescence, overnight; active compounds read low; cells stimulated with P. aeruginosa culture filtrate | activity change (cytotoxicity), % at 5 µM | 360,000 tested, 0.36% active;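 active means corrected activity change at or below -50% at 5 µM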
# CF NFkB block: inhibitors of cystic fibrosis induced NF-kB; 360,000 tested, 0.86% active; inhibition, % at 5 µM; KKLEB NF-kB-GFP reporter, PAF-induced, GFP fluorescence overnight;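 active means at least 50% inhibition at 5 µM, scaled per plate between neutral and stimulator controls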;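 further: PAF is a Pseudomonas aeruginosa culture filtrate used as stimulus; plate controls were PAF-stimulated DMSO wells for no effect and unstimulated DMSO wells for full effect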
# TWEAK Fn14 block: TWEAK-Fn14 signaling inhibition; TWEAK-stimulated Fn14 reporter cells, luciferase luminescence, 8 h; 360,000 tested, 2% active; inhibition, % at 10 µM; in the data active means inhibition above about 50%
# * = called active by the depositor; ? = inconclusive; / = no result given. Sampled rows, rich in hits. Any-hit rate of the full collection: about 2.6%.
SMILES,EWS-Fli block,TROY signal inh,LGR2 inh,KKLEB tox,CF NFkB block,TWEAK Fn14 block
Cc1ccccc1-n1c(C)nc2ccsc2c1=O,18.4,2.1,3.5,-3.0,-2.4,55.0*
CCC(=O)[C@@H](C)[C@@H](O)[C@H](C)C[C@@H](C)C1OC(=O)C[C@@]2(O)CC=C(C)C(O2)C(C)=CCCC[C@H](O[C@H]2C[C@@H](OC(N)=O)[C@H](O)[C@@H](C)O2)C=C[C@H](C)C[C@H]1C (stereo partly drawn),/,29.1,/,/,/,88.9*
O=C1NCN(c2ccccc2)C12CCN(C(c1ccccc1)c1nnnn1-c1ccc3c(c1)OCCO3)CC2 (stereo not drawn),-27.6,-2.2,2.3,-9.5,-16.4,19.0
CCCN1[C@@H]2c3ccc(-c4cccc(C(=O)N(C)C)c4)c(=O)n3C[C@H]1[C@H](CO)[C@H]2C(=O)OC,12.5,/,1.1,/,/,/
COC(=O)[C@H]1[C@H](CO)[C@H]2Cn3c(ccc(-c4cccc(OC)c4)c3=O)[C@@H]1N2CC1CC1,1.2,/,4.1,/,/,/
Cc1cccc(C)c1-n1nnnc1C(c1cc2ccccc2o1)N1CCC(n2c(=O)[nH]c3ccccc32)CC1 (stereo not drawn),13.0,76.6*,78.4*,-4.1,24.8,101.8*
Cc1ccccc1S(=O)(=O)N1[C@@H]2Cn3c(ccc(-c4cccnc4)c3=O)[C@H]1[C@@H](C(=O)O)[C@@H]2CO,-1.0,/,11.6,/,/,/
CCOC(=O)[C@]12Cc3cc(Cl)ccc3[C@H]1N(C)C(=O)c1ccccc12,-2.4,9.8,21.3,/,/,1.1
COC(=O)[C@@H]1[C@@H](CO)[C@@H]2Cn3c(ccc(-c4ccc(OC)cc4)c3=O)[C@H]1N2C(=O)c1ccccc1F,-1.1,/,-18.8,/,/,/
O=C1NCN(c2ccccc2)C12CCN(C(c1cccs1)c1nnnn1-c1ccc3c(c1)OCCO3)CC2 (stereo not drawn),7.2,4.3,-0.5,-24.7,0.5,14.8
CN1CCN(C(=O)CN=[N+]=[N-])CC1,-9.9,/,/,/,/,/
COC(=O)[C@@H]1[C@@H](CO)[C@@H]2Cn3c(ccc(/C=C/c4ccccc4)c3=O)[C@H]1N2C(=O)C1CCC1,-0.3,/,-12.1,/,/,/
Cc1cc(C(=O)CS(=O)(=O)c2ccccc2)cc(C)c1OC(=O)N(C)C,-71.2,59.7*,-75.0,-11.3,15.3,29.7
COC(=O)[C@H]1[C@H](CO)[C@H]2Cn3c(ccc(C4=CCCCC4)c3=O)[C@@H]1N2Cc1ccccn1,5.3,/,7.8,/,/,/
O=c1[nH]c2ccccc2n1C1CCN(C(c2cc3ccccc3o2)c2nnnn2Cc2ccccc2)CC1 (stereo not drawn),16.3,45.8,71.8*,-96.3*,81.7*,75.5*
O=c1[nH]c2ccccc2n1C1CCN(C(c2nnnn2-c2ccc3c(c2)OCCO3)C2CC2)CC1 (stereo not drawn),8.1,8.1,10.3,-86.6*,84.1*,43.5
Cc1c2ccncc2c(C)c2c1[nH]c1ccccc12,/,-8.3,/,10.5,83.1*,-31.6
CN(C)CC#Cc1ccc([C@@H]2[C@H](CO)N3CCCCN(C(=O)Cc4ccccn4)C[C@@H]23)cc1,-5.9,/,-14.6,/,/,/
COC(=O)[C@@H]1[C@@H](CO)[C@@H]2Cn3c(ccc(C4=CCCC4)c3=O)[C@H]1N2CC1CCCC1,0.5,/,11.4,/,/,/
CCOC(=O)[C@]12Cc3cc(OC)ccc3[C@H]1N(C(C)C)C(=O)c1cc(OC)ccc12,15.8,51.6*,?,/,/,-7.6
COc1ccc(-c2cc(=Nc3cccc(C(=O)O)c3)c3cc(C)ccc3o2)cc1,14.3,21.4,55.2*,0.6,-30.1,57.7*
Cc1ccc(OC(=O)N(C)C[C@@H]2OCc3ccccc3-c3c(n(C)c4ccccc34)C(=O)N([C@H](C)CO)C[C@@H]2C)cc1,/,/,-4.0,/,/,/
Cc1cccc(S(=O)(=O)N2[C@@H]3c4ccc(-c5cccc(F)c5)c(=O)n4C[C@H]2[C@H](CO)[C@H]3C(=O)O)c1,-8.9,/,7.5,/,/,/
CCOC(=O)[C@]12Cc3cc(Cl)ccc3[C@H]1N(C(C)C)C(=O)c1ccccc12,29.4,39.9,73.0*,/,/,78.3*
CCN(CC)C(=O)c1ccc(NC(=O)Nc2ccccc2F)cc1,61.7*,76.3*,75.0*,-4.8,0.4,71.8*
SMILES,EWS-Fli block,TROY signal inh,LGR2 inh,KKLEB tox,CF NFkB block,TWEAK Fn14 block
O=C(Cc1ccccn1)N1CCCCN2[C@H](CO)[C@@H](c3ccc(-c4ccc(F)cc4)cc3)[C@@H]2C1,1.1,/,-1.8,/,/,/
COc1cccc2c1C(=O)c1c(O)c3c(c(O)c1C2=O)CC(O)(C(C)=NO)CC3OC1CC(N)C(O)C(C)O1 (stereo not drawn),38.0,8.5,62.9*,-11.8,-254.5,6.0
O=c1[nH]c2ccccc2n1C1CCN(C(c2ccccc2OC(F)(F)F)c2nnnn2-c2ccc3c(c2)OCCO3)CC1 (stereo not drawn),15.0,42.2,45.8,-86.1*,82.7*,76.3*
O=c1[nH]c2ccccc2n1C1CCN(C(c2cccs2)c2nnnn2-c2ccc3c(c2)OCCO3)CC1 (stereo not drawn),46.2,27.1,22.9,-79.4*,87.1*,49.1
COc1cccc(C(c2nnnn2Cc2ccccc2)N2CCC(n3c(=O)[nH]c4ccccc43)CC2)c1OC (stereo not drawn),10.5,30.0,18.6,-75.1*,86.9*,39.2
O=C1CC(N2CCC(n3c(=O)[nH]c4ccccc43)CC2)C(=O)N1Cc1ccccc1 (stereo not drawn),/,18.6,/,-2.0,4.6,17.1
CCCNC(=O)N1[C@@H]2c3ccc(-c4ccccc4OC)c(=O)n3C[C@H]1[C@H](CO)[C@H]2C(=O)OC,1.1,/,-3.4,/,/,/
CNC(=O)O/N=C(\C)Cc1nnn(-c2cc(C)on2)n1,-6.7,73.3*,-11.8,15.4,-10.3,20.9
CCCCCC[N+](=O)[O-],-0.6,-4.8,-1.0,0.5,-7.8,4.9
CC1CN=C(Nc2cccc3ccccc23)S1 (stereo not drawn),/,53.1*,/,-10.2,-6.5,44.2
CCCN1[C@@H]2Cn3c(cccc3=O)[C@H]1[C@@H](C(=O)N(C)C)[C@@H]2CO,0.8,/,-7.8,/,/,/
COC(=O)[C@@H]1[C@@H](CO)[C@@H]2Cn3c(cccc3=O)[C@@H]2N1CC1CC1,7.1,/,30.6,/,/,/
COc1ccc(-n2nnnc2C(c2ccnc3ccccc23)N2CCC(n3c(=O)[nH]c4ccccc43)CC2)cc1 (stereo not drawn),5.6,10.2,-0.8,-5.5,13.2,-8.1
COC(=O)[C@@H]1[C@@H](CO)[C@@H]2Cn3c(ccc(-c4ccccc4)c3=O)[C@H]1N2C(=O)c1ccccc1F,3.9,/,3.7,/,/,/
